From PubChem BioAssay (NCI)
This is part of a sample that, as a whole, favours compounds with a hit. Of some 83,000 tested, about 20% had one in any assay.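 Note: values are percent growth. 100 is the growth of untreated cells, values between 100 and 0 indicate rising inhibition; between -100 and 0 indicates cell death.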 Calls of active or inactive are those of the source. How the source made its calls: active means growth percent below 10; inactive means the rest.

tested on: SK-MEL-5 melanoma; assay: NCI-60 one-dose screen, 48 h (100 = growth as untreated, 0 = no growth, -100 = all killed); conditions: 10 µM unless noted

SMILES | growth
Clc1ccc(-c2nnc(Cn3ccnc3)o2)cc1 | 112% (inactive)
O=C1Nc2ccccc2SC1C1SC(=S)N(Cc2ccccc2)C1=O (configuration not stated) | 95.9% (inactive)
NC(=Nc1ccc(N)cc1)C(N)=Nc1ccc(N)cc1 | 98.7% (inactive)
OC(c1cccc(OCc2ccccc2)c1)c1nnc(-c2ccccc2)o1 (configuration not stated) | 66.4% (inactive)
CN1CCN(c2ccc(Nc3ncc(Cl)c(NC[C@@H]4CCCO4)n3)cc2)CC1 | 31% (inactive)
CC[C@]1(O)C[C@H]2CN(CCc3c([nH]c4ccccc34)[C@@](C(=O)OC)(c3cc4c(cc3OC)N(C=O)[C@H]3[C@@](O)(C(=O)OC)[C@H](OC(C)=O)[C@]5(CC)C=CCN6CC[C@]43[C@@H]65)C2)C1 | -73.5% (active)
CCN(CC)CC(=O)Nc1cccc(C(=O)OC(C)C)c1 | 107% (inactive)
Cc1cc(N(CCCNc2ccnc3cc(Cl)ccc23)Cc2ccccn2)nc(N2CCCC2)n1 | 65.6% (inactive)
O=C1CSC(c2ccccc2O)N1c1nnc(Cn2cnnc2)o1 (configuration not stated) | 95.1% (inactive)
CC(=O)c1sc(-c2ccccc2)cc1N | 95.7% (inactive)
COc1ccc(-c2cc(-c3ccc(Nc4nc(Nc5ccccc5)nc(Nc5ccc(Cl)cc5)n4)cc3)nc(N)c2C#N)cc1 | -21.8% (active)
COc1ccc(-c2nc3sccn3c2/C=C/C(=O)c2c[nH]c3ccccc23)cc1 | 58.8% (inactive)
N=c1ccn2c(n1)OC1C(O)C(CO)OC12 (configuration not stated) | 45.9% (inactive)
Cl.Fc1c[c-]c(-c2ccccn2)c(F)c1.[Pt].c1ccc(P(c2ccccc2)C([PH+](c2ccccc2)c2ccccc2)[PH+](c2ccccc2)c2ccccc2)cc1 | -91% (active)
CCCn1nc(-c2ccccc2)c2c(-c3ccccc3)onc2c1=O | 79.7% (inactive)
CCNCCNc1cc(-c2cccc(C(F)(F)F)c2)c(C#N)c2nc3ccccc3n12 | -96.1% (active)
CC(C)(C)N1CC(OC(N)=O)C1 | 102% (inactive)
Cc1ccc(-n2nnc(C3=NCCc4c3[nH]c3ccc(Cl)cc43)c2C)cc1 | 79.1% (inactive)

tested on: UACC-62 melanoma; assay: as above; conditions: 10 µM unless noted

SMILES | growth
COc1ccc(/C=C2\COc3ccc(O)cc3C2=O)c(OC)c1 | 50% (inactive)
CN(C)CCC(O)(Cc1ccccc1)c1ccccc1 (configuration not stated) | 117% (inactive)
COc1ccc(-c2cc(-c3ccc(Nc4nc(Nc5ccccc5)nc(Nc5ccc(Cl)cc5)n4)cc3)nc(N)n2)cc1 | 58.8% (inactive)
Clc1ccc2c(NCCCN3CCN(c4nc(-n5ccnc5)nc5ccccc45)CC3)ccnc2c1 | 93.4% (inactive)
Cn1ncc2c(Nc3ccc(Br)cc3)nc(Nc3ccc(Br)cc3)nc21 | 56.1% (inactive)
OC(COc1cccc2ccccc12)CN1CCN(c2ccccc2)CC1 (configuration not stated) | 98.2% (inactive)
O=c1[nH]c(=O)n(C2CC(O)C(CO)O2)cc1CO (configuration not stated) | 79.2% (inactive)
COc1cc2oc(-c3cccc(C(=O)Nc4ccc(C#N)cc4)c3)cc(=O)c2c(O)c1OC | 41.5% (inactive)
C=C(Cl)COC(=O)C(C)(C)O | 111% (inactive)
CC(C)(C)OC(=O)N1Cc2cc3ccccc3nc2C1CO (configuration not stated) | 100% (inactive)
COC1(CC[C@@H](C)COC2OC(CO)C(O)C(O)C2O)O[C@H]2C[C@H]3[C@@H]4CC=C5C[C@@H](OC6OC(CO)C(OC7OC(C)C(O)C(O)C7O)C(O)C6OC6OC(C)C(O)C(O)C6O)CC[C@]5(C)[C@H]4CC[C@]3(C)[C@H]2[C@@H]1C (some centres not stated) | -92.1% (active)
COc1cc(-c2cc(-c3ccc(Nc4nc(Nc5ccccc5)nc(Nc5ccc(Cl)cc5)n4)cc3)nc(N)n2)cc(OC)c1OC | 49.7% (inactive)
CN(C)c1ccc(C#Cc2c(F)cccc2Cl)cc1 | 87.6% (inactive)
NC(N)=N/N=C(/c1ccccc1)c1ccc(N)cc1 | 91.2% (inactive)
N=C(N)c1ccc(-c2ccc(-c3ccc(Cl)cc3Cl)o2)cc1 | 72.1% (inactive)
O=C(Oc1ccc[nH]c1=O)c1cc([N+](=O)[O-])cc([N+](=O)[O-])c1 | 114% (inactive)
Clc1ccc(-c2nnc(Cn3ccnc3)o2)cc1 | 90.2% (inactive)
COc1cccc(CCC2CCCN(c3cc(C)nc(N)n3)C2)c1 (configuration not stated) | 29.3% (inactive)
O=C1Nc2ccccc2SC1C1SC(=S)N(Cc2ccccc2)C1=O (configuration not stated) | 98.5% (inactive)
NC(=Nc1ccc(N)cc1)C(N)=Nc1ccc(N)cc1 | 104% (inactive)

SMILES | growth
OC(c1cccc(OCc2ccccc2)c1)c1nnc(-c2ccccc2)o1 (configuration not stated) | 61.7% (inactive)
CN1CCN(c2ccc(Nc3ncc(Cl)c(NC[C@@H]4CCCO4)n3)cc2)CC1 | 38.5% (inactive)
CC[C@]1(O)C[C@H]2CN(CCc3c([nH]c4ccccc34)[C@@](C(=O)OC)(c3cc4c(cc3OC)N(C=O)[C@H]3[C@@](O)(C(=O)OC)[C@H](OC(C)=O)[C@]5(CC)C=CCN6CC[C@]43[C@@H]65)C2)C1 | 23.9% (inactive)
CCN(CC)CC(=O)Nc1cccc(C(=O)OC(C)C)c1 | 102% (inactive)
Cc1cc(N(CCCNc2ccnc3cc(Cl)ccc23)Cc2ccccn2)nc(N2CCCC2)n1 | 95.1% (inactive)
O=C1CSC(c2ccccc2O)N1c1nnc(Cn2cnnc2)o1 (configuration not stated) | 90.8% (inactive)
CC(=O)c1sc(-c2ccccc2)cc1N | 91% (inactive)
COc1ccc(-c2cc(-c3ccc(Nc4nc(Nc5ccccc5)nc(Nc5ccc(Cl)cc5)n4)cc3)nc(N)c2C#N)cc1 | 22.8% (inactive)
NS(=O)(=O)Oc1ccc(NC(=O)C23CC4CC(CC(C4)C2)C3)cc1Cl | 86.8% (inactive)
COc1ccc(-c2nc3sccn3c2/C=C/C(=O)c2c[nH]c3ccccc23)cc1 | 76.1% (inactive)
COc1ccc(C2=NC(=O)NC2c2ccc(OC)cc2)cc1 (configuration not stated) | 47.2% (inactive)
N=c1ccn2c(n1)OC1C(O)C(CO)OC12 (configuration not stated) | 43.9% (inactive)
Cl.Fc1c[c-]c(-c2ccccn2)c(F)c1.[Pt].c1ccc(P(c2ccccc2)C([PH+](c2ccccc2)c2ccccc2)[PH+](c2ccccc2)c2ccccc2)cc1 | 23.2% (inactive)
CCCn1nc(-c2ccccc2)c2c(-c3ccccc3)onc2c1=O | 53.8% (inactive)
N#Cc1c(-c2ccccc2)nc(SCC2CO2)nc1N1CCOCC1 (configuration not stated) | 51.9% (inactive)
CCNCCNc1cc(-c2cccc(C(F)(F)F)c2)c(C#N)c2nc3ccccc3n12 | -68.6% (active)
COc1ccc(Cn2cnc3cc(C(=O)Nc4cccc5ccccc45)ccc32)c(OC)c1 | 14.8% [30 µM] (inactive)
CC(C)(C)N1CC(OC(N)=O)C1 | 103% (inactive)
Cc1ccc(-n2nnc(C3=NCCc4c3[nH]c3ccc(Cl)cc43)c2C)cc1 | 30.5% (inactive)
